Many of the other results were omitted from the sample, so hits are more common in it than they were.
HIV RNase H inh-1 – inhibitors of HIV-1 reverse transcriptase RNase H | P04585 | RT-RNase H RNA/DNA duplex cleavage, fluorescence | AID 565 | 65,000 tested, 1.9% active | inhibition, % at 10 µM; in the data active = inhibition above about 50%
HIV RNase H inh-2 – confirmation of HIV-1 reverse transcriptase RNase H inhibitors; shares compounds with HIV RNase H inh-1; Recombinant RT RNase H, fluorescent RNA/DNA duplex cleavage; inhibition, % at 10 µM; 1,000 tested, 39% active; AID 651; in the data active = inhibition above about 48%; inconclusive = no clear call, values can overlap the other calls
Hits are given with their value; – = inactive; ? = inconclusive.

SMILES	HIV RNase H inh-1	others
CC(C)[C@@]1(NC(=O)[C@@H]2C[C@@H]3c4cccc5[nH]cc(c45)C[C@H]3N(C)C2)O[C@@]2(O)[C@@H]3CCCN3C(=O)[C@H](Cc3ccccc3)N2C1=O	–
O=c1oc2ccccc2c(O)c1CN1CCCCC1	–
CCOc1ccc(S(=O)(=O)NC(C)(C)C)cc1-c1nc2c(C(C)(C)C)nn(C)c2c(=O)[nH]1	–
C=CCn1c(=O)c(C(=O)NCCc2ccccc2)c(O)c2ccccc21	–
CN1c2cccc3cccc(c23)N(C)C1(C)C	–
Cc1onc(-c2ccccc2Cl)c1C(=O)N1CCN=C1SCc1cccnc1	–
CC1CC(C)CN(S(=O)(=O)c2ccc(C(=O)Nc3nnc(-c4cccs4)o3)cc2)C1 (stereo not given)	74	HIV RNase H inh-2=?
CCCCn1c(SCC(=O)OCC)nc2c1c(=O)[nH]c(=O)n2C	68	HIV RNase H inh-2=64
CCCCC[C@H](O)/C=C/[C@H]1C=CC(=O)[C@@H]1C/C=C\CCCC(=O)O	77	HIV RNase H inh-2=67
CCCC(=O)N1CCN(S(=O)(=O)c2cc(Cl)ccc2OC)CC1	–
O=C(CCSCCC(=O)NCc1cccs1)NCc1cccs1	–
CCSc1nnc(NC(=O)c2cc3c(s2)CCCC3)s1	–
CCCCOC(=O)C(C)Nc1n[nH]c(=O)[nH]c1=O (stereo not given)	–
CC1Cc2ccccc2N1Cc1nc2scc(-c3cccs3)c2c(=O)[nH]1 (stereo not given)	–
Cc1ccc(-n2c(=O)cc(NCc3cccnc3)[nH]c2=O)cc1	–
CCCCNC(=O)CC1Nc2ccccc2NC1=O (stereo not given)	–
Cc1cc(C(N)=O)c2cc(Br)ccc2n1	–
CC1CN(C2CCN(C(=O)c3ccccc3)CC2)CC(C)O1 (stereo not given)	–
CCOc1cc(NC(=O)c2cnccn2)c(OCC)cc1NC(=O)c1ccc(OC)cc1	–
Cc1cccc(N2CCN(C(=O)Cn3nc(Cc4ccncc4)c4ccccc4c3=O)CC2)c1C	–
COc1ccccc1NC(=O)c1cc(Sc2nncn2C)nc2ccccc12	–
CCn1ncc(C2=NOC(C(=O)NCc3ccc(Cl)cc3)C2)c1C (stereo not given)	–
COc1ccc(-n2c(Cc3cccn3C)nnc2SCC(=O)N2CCCc3ccccc32)cc1	–
CO/C([O-])=N/c1c[n+](-c2ccc(C)cc2)no1	–
c1ccc(-n2ncc3c(N4CCN(c5ccccn5)CC4)nc(N4CCCCCC4)nc32)cc1	–
SMILES	HIV RNase H inh-1	others
COC(=O)c1ccc(C)c(NS(=O)(=O)c2ccc(OC)cc2)c1	–
CC1CCN(S(=O)(=O)c2ccc(S(=O)(=O)NCC3COCCO3)cc2)CC1 (stereo not given)	–
O=C(NCc1ccccc1)NC1(C(=O)N2CCN(c3ccccc3)CC2)CCCCC1	–
COC(=O)c1ccc2c(=O)[nH]c(CN3c4ccccc4CC3C)nc2c1 (stereo not given)	63.5	HIV RNase H inh-2=61.4
O=C1c2sc3nc4ccccc4n3c2C(=O)N1c1ccccc1Cl	85	HIV RNase H inh-2=72
Fc1ccc(-c2nnc3ccc(N4CCc5ccccc5C4)nn23)cc1	–
CNC(=O)CN(c1ccc(C(C)C)cc1)S(C)(=O)=O	–
COc1cccc(Cn2nnc(C(=O)Nc3ccc(C)cc3)c2N)c1	–
O=C(Cn1c(SCC(=O)NC2CCCC2)nnc1-c1ccncc1)Nc1ccc2c(c1)OCO2	–
O=C(CCn1nc(-c2ccccc2)c2ccccc2c1=O)NCC1CCCO1 (stereo not given)	–
CCCCOC(=O)n1c(SCC(=O)N(CC)CC)nc2ccccc21	–
CCOC(=O)C(CC)n1cnc2c(nnn2-c2ccc(OC)cc2)c1=O (stereo not given)	–
CS(=O)(=O)NCCOc1ccc(S(=O)(=O)N2CCCc3ccccc32)cc1	–
CC(=O)C1=C(C)Nc2ncnn2C1c1ccc(Cl)cc1 (stereo not given)	–
CC(C)[C@H]1C(=O)N2CCC[C@H]2[C@]2(O)O[C@](NC(=O)[C@@H]3C=C4c5cccc6[nH]cc(c56)C[C@H]4N(C)C3)(C(C)C)C(=O)N12	–
O=C(NCc1ccc(F)cc1)c1c(O)c2cccc3c2n(c1=O)CCC3	–
COc1cccc(CNC(=O)c2nnn(CC(=O)Nc3ccc(C)c(C)c3)c2N)c1	–
O=C(Nc1ccccc1C(=O)NCc1ccco1)NC1CCCCC1	–
Cc1nccc2[nH]c(=O)c(C(=O)NC3CCN(Cc4ccccc4)CC3)cc12	–
NC(=O)c1sc2nc3c(c(-c4ccco4)c2c1N)CCC3	–
CCOc1ccc(-c2nn3c(-c4ccccc4)nnc3s2)cc1	87.2	HIV RNase H inh-2=–
Cn1c(N)c(C(=O)COC(=O)C2(c3cccc(F)c3)CCCC2)c(=O)n(C)c1=O	–
CC(=O)c1cccc(NC(=O)Nc2ccc3c(c2)N(C)C(=O)CS3)c1	–
CCOc1ccccc1N1CCN(C(=O)c2ccccc2)CC1	–
C=CCn1c(SCc2nc3ccccc3nc2C)nnc1-c1ccoc1C	–
SMILES	HIV RNase H inh-1	others
COc1cccc2sc(N3CCN(c4nc5ccccc5s4)CC3)nc12	71	HIV RNase H inh-2=?
COc1ccc(OC)c(S(=O)(=O)N2CCN(c3c(C)cccc3C)CC2)c1	–
CCCCS/C(=C(/C#N)C(N)=O)c1cc2c([nH]1)CCCC2	81.1	HIV RNase H inh-2=–
CN=C(c1ccco1)n1c(=S)nc(-c2ccco2)n(C)c1=S	55.5	HIV RNase H inh-2=?
CCn1c(N)c(C(=O)NCc2cccnc2)sc1=S	–
Cc1cc(C)cc(NC(=O)C2CCCN(c3nc(C)cc(C)n3)C2)c1 (stereo not given)	70	HIV RNase H inh-2=–
COc1cc(-c2nnc3sc(-c4ccccn4)nn23)cc(OC)c1OC	–
CCC(C)COC(=O)c1ccc(C(=O)O)cc1 (stereo not given)	–
Brc1ccc(-c2cnc(-c3cccs3)o2)cc1	–
CCOC(=O)c1cnc(SCC(=O)Nc2sc(C)c(C)c2C#N)nc1N	62.9	HIV RNase H inh-2=–
Cc1ccccc1N1C(=O)c2sc3nc4c(c(=O)n3c2C1=O)CCC4	88	HIV RNase H inh-2=80
NC(CO)C(=O)NNCc1ccc(O)c(O)c1O (stereo not given)	–	HIV RNase H inh-2=–
COc1ccc(Cn2nnnc2C(c2ccc(C)cc2)N2CCN(C3CCCC3)CC2)cc1 (stereo not given)	–
CC(C)C(=O)Nc1nnc(-c2ccccc2)o1	–
N=C1C(c2ccccc2)=C(O)CN1Cc1ccco1	–
CCOC(=O)C1=C(C)NC(=O)NC1c1c(OCC(=O)N2CCCCC2)ccc2ccccc12 (stereo not given)	–
CCC1CC2(C)NC(=O)c3c(sc4c3CC(C)(C)OC4)N2C1=O (stereo not given)	79.0	HIV RNase H inh-2=59.6
CCOC(=O)c1ccc(-c2c(C(=O)OCC)oc3cc(O)c(CC)cc3c2=O)o1	–
NC(=O)c1oc2ccccc2c1NC(=O)c1nc2ccccc2s1	–
CCOCCn1c(SC)nc2c1c(=O)[nH]c(=O)n2C	59	HIV RNase H inh-2=–
CCC(C)NCC(=O)Nc1ccc(-c2nc3cc(NC(=O)CNC(C)CC)ccc3o2)cc1 (stereo not given)	–
CCS(=O)(=O)C(=C1NCCO1)S(=O)(=O)CC	–
Cc1c(NC(=O)OCCSc2nc(N(C)C)nc(N(C)C)n2)sc(=S)n1C	–
O=C(NCCCn1ccnc1)C(Cc1ccccc1)N1C(=O)c2ccccc2C1=O (stereo not given)	54.9	HIV RNase H inh-2=–
CCOc1ccc(-c2nn3c(-c4ccc(OC)cc4)nnc3s2)cc1	–
CCOC(=O)c1c(NC(=O)COC)sc2c1CCCC2	–
CCn1c(=NC(=O)c2ccc(N3C(=O)CCC3=O)cc2)sc2c(OC)ccc(OC)c21	56	HIV RNase H inh-2=?
COCCn1c(COc2ccc(C)cc2)nc2ccccc21	–

Screening data (PubChem BioAssay)
